The values that follow come from article PMC9911399, “Two distinct binding modes provide the RNA-binding protein RbFox with extraordinary sequence specificity”.

Where a chain is given by its changes, count along the chain named. Whole data set: some 16,000 sequences, median “ka relative to ugcaugu” near 0.096, cut for the highest 2% near 0.35. Many of the other results were omitted from the sample, so the highest values are more common in it than they were.

Sequences and labels used below:
T1: RBFOX1 RRM RbFoxmut (Fox-RRM*) (Homo sapiens, UniProt Q9NWB1 109-208, R118D;E147R;N151S;E152T)
T1 sequence: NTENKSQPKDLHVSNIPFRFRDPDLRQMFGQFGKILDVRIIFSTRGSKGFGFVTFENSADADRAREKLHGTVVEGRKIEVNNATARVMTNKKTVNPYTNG

B1: CACAGAG (DNA:RNA)
RNA: GGGAGACCGGAAUUCAGAUUGUCCCACAGAGUUAAAUCCCGUCGUAGCCACCA
DNA 1: CAATCTGAATTCCGGTCTCCC
DNA 2: TGGTGGCTACGACGGGATT
B2: ACGGAAU (DNA:RNA)
RNA: B1 RNA with C25A, A26C, C27G, A28G, G29A, G31U
DNA 1: CAATCTGAATTCCGGTCTCCC
DNA 2: TGGTGGCTACGACGGGATT
B3: AUGUUAC (DNA:RNA)
RNA: B1 RNA with C25A, A26U, C27G, A28U, G29U, G31C
DNA 1: CAATCTGAATTCCGGTCTCCC
DNA 2: TGGTGGCTACGACGGGATT
B4: CGGGGCG (DNA:RNA)
RNA: B1 RNA with A26G, C27G, A28G, A30C
DNA 1: CAATCTGAATTCCGGTCTCCC
DNA 2: TGGTGGCTACGACGGGATT
B5: AGAAAUG (DNA:RNA)
RNA: B1 RNA with C25A, A26G, C27A, G29A, A30U
DNA 1: CAATCTGAATTCCGGTCTCCC
DNA 2: TGGTGGCTACGACGGGATT
B6: AAGAAUG (DNA:RNA)
RNA: B1 RNA with C25A, C27G, G29A, A30U
DNA 1: CAATCTGAATTCCGGTCTCCC
DNA 2: TGGTGGCTACGACGGGATT
B7: GGAAAUG (DNA:RNA)
RNA: B1 RNA with C25G, A26G, C27A, G29A, A30U
DNA 1: CAATCTGAATTCCGGTCTCCC
DNA 2: TGGTGGCTACGACGGGATT
B8: AGAAUGU (DNA:RNA)
RNA: B1 RNA with C25A, A26G, C27A, G29U, A30G, G31U
DNA 1: CAATCTGAATTCCGGTCTCCC
DNA 2: TGGTGGCTACGACGGGATT
B9: GGGAAUG (DNA:RNA)
RNA: B1 RNA with C25G, A26G, C27G, G29A, A30U
DNA 1: CAATCTGAATTCCGGTCTCCC
DNA 2: TGGTGGCTACGACGGGATT
B10: AAGAUUG (DNA:RNA)
RNA: B1 RNA with C25A, C27G, G29U, A30U
DNA 1: CAATCTGAATTCCGGTCTCCC
DNA 2: TGGTGGCTACGACGGGATT
B11: GAGAGUA (DNA:RNA)
RNA: B1 RNA with C25G, C27G, A30U, G31A
DNA 1: CAATCTGAATTCCGGTCTCCC
DNA 2: TGGTGGCTACGACGGGATT
B12: GAGUAUC (DNA:RNA)
RNA: B1 RNA with C25G, C27G, A28U, G29A, A30U, G31C
DNA 1: CAATCTGAATTCCGGTCTCCC
DNA 2: TGGTGGCTACGACGGGATT
B13: GUUAAUG (DNA:RNA)
RNA: B1 RNA with C25G, A26U, C27U, G29A, A30U
DNA 1: CAATCTGAATTCCGGTCTCCC
DNA 2: TGGTGGCTACGACGGGATT
B14: AGAUUGU (DNA:RNA)
RNA: GGGAGACCGGAAUUCAGAUUGUCCAGAUUGUUUAAAUCCCGUCGUAGCCACCA
DNA 1: CAATCTGAATTCCGGTCTCCC
DNA 2: TGGTGGCTACGACGGGATT
B15: GAGUAUG (DNA:RNA)
RNA: B1 RNA with C25G, C27G, A28U, G29A, A30U
DNA 1: CAATCTGAATTCCGGTCTCCC
DNA 2: TGGTGGCTACGACGGGATT
B16: AAGAGAA (DNA:RNA)
RNA: B1 RNA with C25A, C27G, G31A
DNA 1: CAATCTGAATTCCGGTCTCCC
DNA 2: TGGTGGCTACGACGGGATT
B17: UCAUCAU (DNA:RNA)
RNA: B14 RNA with A25U, G26C, U29C, G30A
DNA 1: CAATCTGAATTCCGGTCTCCC
DNA 2: TGGTGGCTACGACGGGATT
B18: UGCGCUU (DNA:RNA)
RNA: B14 RNA with A25U, A27C, U28G, U29C, G30U
DNA 1: CAATCTGAATTCCGGTCTCCC
DNA 2: TGGTGGCTACGACGGGATT
B19: AUGACGC (DNA:RNA)
RNA: B14 RNA with G26U, A27G, U28A, U29C, U31C
DNA 1: CAATCTGAATTCCGGTCTCCC
DNA 2: TGGTGGCTACGACGGGATT
B20: CACUACU (DNA:RNA)
RNA: B1 RNA with A28U, G29A, A30C, G31U
DNA 1: CAATCTGAATTCCGGTCTCCC
DNA 2: TGGTGGCTACGACGGGATT

This experiment concerns the target T1, RBFOX1 RRM RbFoxmut (Fox-RRM*). The experiment is described as follows: EMSA; HiTS-Eq, 1 nM pool, 10 min; buffer printed only for the single-RNA assays: 10 mM Tris pH 7.5, 150 mM NaCl, 3.4 mM EDTA, 0.001% NP-40, 30 C. To be noted: tags: His6 N-terminal (pET28a); label: 5' 32P. An outline of the steps: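 Purified RbFox RRM (wild type or mutant) was equilibrated for 10 min in 50 µL with 1 nM of a 5′-radiolabelled pool of RNA with 7 randomized nucleotides, its flanks annealed to DNA oligonucleotides, across increasing protein concentrations. Free RNA was separated by 8% native PAGE, excised, reverse-transcribed, PCR-barcoded and sequenced on an Illumina HiSeq 2500. Relative association constants came from read-count changes of each variant against the control reaction, normalised to the cognate motif.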
Consider B1, for which the binding signal is 0.124 KA relative to UGCAUGU. Next, B2: 0.115 KA relative to UGCAUGU; B3: 0.161 KA relative to UGCAUGU. B4: the binding signal is 0.16 KA relative to UGCAUGU. Turning to B5, the binding signal is 0.121 KA relative to UGCAUGU. Consider B6, for which the binding signal is 1.07 KA relative to UGCAUGU. B7: the binding signal is 0.177 KA relative to UGCAUGU. As for B8, the binding signal was 0.798 KA relative to UGCAUGU. Next, B9: 1.15 KA relative to UGCAUGU; B10: 0.223 KA relative to UGCAUGU. For B11, the binding signal is 0.143 KA relative to UGCAUGU. B12: the binding signal was 0.237 KA relative to UGCAUGU. Next, B13: 0.138 KA relative to UGCAUGU. As to B14, the binding signal was 0.222 KA relative to UGCAUGU. For B15, the binding signal is 0.795 KA relative to UGCAUGU. Consider B16, for which the binding signal was 0.115 KA relative to UGCAUGU.

For the molecule B17, the binding signal is 0.0991 KA relative to UGCAUGU. B18: the binding signal is 0.095 KA relative to UGCAUGU. Next, B19: 0.0829 KA relative to UGCAUGU; B20: 0.0793 KA relative to UGCAUGU.
